# Assay results taken from PubChem BioAssay (Tox21).
# Inconclusive results are not listed. Calls of active or inactive are those of the source. Unless noted, calls come from the whole dose curve.
# Tested on: not listed separately
# Assay: qHTS assay to identify small molecule antagonists of the sonic hedgehog signaling (Shh) pathway (AID 1259369); note: nearly all actives have a fitted effect of over 45% in size; note: potency is the fitted concentration of half-maximal effect
# Conditions: NIH/3T3 Gli1-Luc reporter, Shh antagonist, luminescence 24 h; series mostly up to 92.4 µM; activity change, negative = inhibition: at the top concentration
# Summary of the method: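 Gli1 transcriptional reporter (firefly Luc) in NIH/3T3 background, conditioned-medium activated. 24hr exposure, luminescence endpoint.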
# % is set by controls: 0 for no effect and ±100 for the full control effect.
SMILES,"activity change, negative = inhibition",Potency
CCCCCCCC/C=C\CCCCCCCC(=O)OC[C@@H](O)[C@H]1OC[C@H](O)[C@H]1O,0% (inactive),–
CC(C)CCO,-0.163% (inactive),–
CCS(=O)(=O)CCn1c([N+](=O)[O-])cnc1C,-13.7% [at 42.5 µM] (inactive),–
O=C(O)CCNC(=O)c1ccccc1,16.6% [at 42.5 µM] (inactive),–
C=C[Si](C)(C)O[Si](C)(C)C=C,8.42% (inactive),–
Cc1ccccc1C(=O)N1CC/C(=N\OS(=O)(=O)O)c2ccc(Cl)cc21,18.4% [at 42.5 µM] (inactive),–
COc1ccc(N=Nc2cc(C)c(N=Nc3ccc(S(=O)(=O)O)cc3)cc2OC)cc1,0% (inactive),–
CNC(=O)C(c1ccccc1)c1ccccc1,0% (inactive),–
CCCCCN(CCCOC)C(=O)C(CCC(=O)O)NC(=O)c1ccc(Cl)c(Cl)c1 (configuration not stated),8.06% [at 42.5 µM] (inactive),–
CCNC(=O)/C=C/c1cccc(Br)c1,37.3% [at 42.5 µM] (inactive),–
C[C@H](CCC(=O)NCC(=O)O)[C@H]1CC[C@H]2[C@@H]3[C@H](O)C[C@@H]4C[C@H](O)CC[C@]4(C)[C@H]3C[C@H](O)[C@]12C,17.5% (inactive),–
NC(Cc1c[nH]c2ccccc12)C(=O)O (configuration not stated),-4.98% [at 42.5 µM] (inactive),–
O=S(=O)(O)SSS(=O)(=O)O,-44% (inactive),–
NS(=O)(=O)c1ccc(Cl)c(S(N)(=O)=O)c1,-5.38% [at 42.5 µM] (inactive),–
COC(=O)CCC(=O)O,0% (inactive),–
CC(C)COC(=O)COc1ccc(Cl)cc1Cl,18.1% (inactive),–
C=C(C)[C@@H]1CC[C@@H](C)C[C@@H]1O,4.64% (inactive),–

SMILES,"activity change, negative = inhibition",Potency
Nc1ccc(S(=O)(=O)Nc2ccccn2)cc1,1.89% [at 42.5 µM] (inactive),–
C=CCOC(=O)c1ccc(C(=O)OCC=C)c(C(=O)OCC=C)c1,-12.1% (inactive),–
O=S(=O)(O)c1cc(O)ccc1O,-1.46% (inactive),–
CCCCC(C)C(=O)O (configuration not stated),9.32% (inactive),–
CCCCCCCCCCCCCCCCCCN(C)C,37.5% [at 42.5 µM] (inactive),–
CC(=O)OCC(=O)[C@@]1(O)[C@H](OC(C)=O)C[C@H]2[C@@H]3CCC4=CC(=O)C=C[C@]4(C)[C@@]3(F)[C@@H](O)C[C@@]21C,-2.53% [at 42.5 µM] (inactive),–
C=CCOCC(O)CCl (configuration not stated),4.46% (inactive),–
CCOC(=O)CCc1ccccc1,-12.9% (inactive),–
c1ccccc1,13.1% (inactive),–
FC(F)(F)c1ccc(Cl)cc1Cl,33.1% (inactive),–
CC(C)(C)c1ccc(C=O)cc1,4.35% (inactive),–
O=C(O)c1ccccc1C(=O)OCc1ccccc1,0.419% (inactive),–
COc1cc([N+](=O)[O-])ccc1N,-19.6% (inactive),–
C[C@@H]1C[C@H]2[C@@H]3C[C@H](F)C4=CC(=O)C=C[C@]4(C)[C@@]3(F)[C@@H](O)C[C@]2(C)[C@@]1(O)C(=O)CO,–,668 nM (active)
O=S1(=O)CCCC1,0% (inactive),–
O=c1[nH]c(=O)c2ccccc2o1,-1.35% [at 42.5 µM] (inactive),–

# Biological target: Estrogen receptor beta (Homo sapiens) (UniProt Q92731)
# Sequence (Q92731 whole entry, looked up): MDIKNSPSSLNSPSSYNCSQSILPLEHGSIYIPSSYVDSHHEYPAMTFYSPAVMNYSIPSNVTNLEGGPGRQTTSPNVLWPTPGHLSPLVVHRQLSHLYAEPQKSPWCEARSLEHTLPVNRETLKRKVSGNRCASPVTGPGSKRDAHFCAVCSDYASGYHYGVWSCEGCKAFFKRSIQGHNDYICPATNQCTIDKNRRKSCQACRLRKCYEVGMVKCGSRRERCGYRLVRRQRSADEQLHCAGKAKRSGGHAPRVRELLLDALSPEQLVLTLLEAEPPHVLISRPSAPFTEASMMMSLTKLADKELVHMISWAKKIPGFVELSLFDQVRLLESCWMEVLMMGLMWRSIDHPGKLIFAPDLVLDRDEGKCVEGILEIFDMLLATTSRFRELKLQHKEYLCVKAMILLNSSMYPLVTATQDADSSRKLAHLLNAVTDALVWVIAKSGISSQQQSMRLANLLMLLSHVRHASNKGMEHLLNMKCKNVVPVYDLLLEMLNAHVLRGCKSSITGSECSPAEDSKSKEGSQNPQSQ
# Assay: qHTS assay to identify small molecule agonists of the estrogen receptor beta (ER-beta) signaling pathway (AID 1259377; active = well fitted activation curve with a large enough effect in the signal ratio in the repeat runs, not every such curve was filed as active; the % refers to the signal ratio)
# Conditions: ER-beta-UAS-bla HEK293T, beta-lactamase FRET ratio, 16 h; series mostly up to 92.4 µM; activation: at the top concentration
# Summary of the method: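 A UAS-controlled beta-lactamase reporter in ER-beta-UAS-bla HEK293T cells reports receptor activation. Compounds act for 16 hr at 37C in 2% charcoal-stripped serum, and a FRET substrate is read by fluorescence after 2 hours.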
row,SMILES,activation
1,CCCCCCCC/C=C\CCCCCCCC(=O)OC[C@@H](O)[C@H]1OC[C@H](O)[C@H]1O,4.17% (inactive)
2,CC(C)CCO,-0.0147% (inactive)
3,Cc1ccccc1C(=O)N1CC/C(=N\OS(=O)(=O)O)c2ccc(Cl)cc21,0.924% [at 42.5 µM] (inactive)
4,COc1ccc(N=Nc2cc(C)c(N=Nc3ccc(S(=O)(=O)O)cc3)cc2OC)cc1,6.37% (inactive)
5,CCCCCCCC[Si](OCC)(OCC)OCC,2.25% (inactive)
6,CNC(=O)C(c1ccccc1)c1ccccc1,0.849% (inactive)
7,CCCCCN(CCCOC)C(=O)C(CCC(=O)O)NC(=O)c1ccc(Cl)c(Cl)c1 (configuration not stated),-3.37% [at 42.5 µM] (inactive)
8,CCNC(=O)/C=C/c1cccc(Br)c1,1.2% [at 42.5 µM] (inactive)
9,C[C@H](CCC(=O)NCC(=O)O)[C@H]1CC[C@H]2[C@@H]3[C@H](O)C[C@@H]4C[C@H](O)CC[C@]4(C)[C@H]3C[C@H](O)[C@]12C,1.55% (inactive)
10,NC(Cc1c[nH]c2ccccc12)C(=O)O (configuration not stated),-0.531% [at 42.5 µM] (inactive)
11,O=S(=O)(O)SSS(=O)(=O)O,-0.646% (inactive)
12,NS(=O)(=O)c1ccc(Cl)c(S(N)(=O)=O)c1,-1.47% [at 42.5 µM] (inactive)
13,COC(=O)CCC(=O)O,-0.199% (inactive)
14,CC(C)COC(=O)COc1ccc(Cl)cc1Cl,3.58% (inactive)
15,Nc1ccc(S(=O)(=O)Nc2ccccn2)cc1,5.08% [at 42.5 µM] (inactive)
16,C=CCOC(=O)c1ccc(C(=O)OCC=C)c(C(=O)OCC=C)c1,0.566% (inactive)
17,O=S(=O)(O)c1cc(O)ccc1O,-0.486% (inactive)
18,NS(=O)(=O)c1cc2c(cc1Cl)NC(CC1CCCC1)NS2(=O)=O (configuration not stated),2.13% [at 42.5 µM] (inactive)
19,CCCCCCCCCCCCCCCCCCN(C)C,0.92% [at 42.5 µM] (inactive)
20,C=CCOCC(O)CCl (configuration not stated),4.68% (inactive)
21,CCOC(=O)CCc1ccccc1,-0.374% (inactive)
22,Nc1cc(C(=O)O)ccc1Cl,-1.55% (inactive)
23,CC(C)(C)c1ccc(C=O)cc1,3.39% (inactive)
24,COc1cc([N+](=O)[O-])ccc1N,-1.13% (inactive)
25,C[C@@H]1C[C@H]2[C@@H]3C[C@H](F)C4=CC(=O)C=C[C@]4(C)[C@@]3(F)[C@@H](O)C[C@]2(C)[C@@]1(O)C(=O)CO,-0.494% [at 42.5 µM] (inactive)
26,O=S1(=O)CCCC1,-2.81% (inactive)
27,O=c1[nH]c(=O)c2ccccc2o1,1.12% [at 42.5 µM] (inactive)

# Biological target: Estrogen receptor beta (Homo sapiens) (UniProt Q92731)
# Assay: qHTS assay to identify small molecule antagonists of the estrogen receptor beta (ER-beta) signaling pathway (AID 1259378; active = well fitted inhibition curve with a large enough effect in the signal ratio in the repeat runs, not every such curve was filed as active; the % refers to the signal ratio)
# Conditions: ER-beta-UAS-bla HEK293T, beta-lactamase FRET ratio, 16 h; series mostly up to 92.4 µM; activity, negative = inhibition: at the top concentration
# Summary of the method: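 ER-beta-UAS-bla HEK293T (GripTite) cells in 2% charcoal-stripped FBS medium were preincubated 6 hr at 37C, dosed with compound, then stimulated with 1 nM E2 (final) for 16 hr; beta-lactamase reporter read by B/G FRET fluorescence after 2 hr substrate loading.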
row,SMILES,"activity, negative = inhibition"
1,CCCCCCCC/C=C\CCCCCCCC(=O)OC[C@@H](O)[C@H]1OC[C@H](O)[C@H]1O,1.55% (inactive)
2,CC(C)CCO,19% (inactive)
3,Cc1ccccc1C(=O)N1CC/C(=N\OS(=O)(=O)O)c2ccc(Cl)cc21,-3.36% [at 42.5 µM] (inactive)
4,CCCCCN(CCCOC)C(=O)C(CCC(=O)O)NC(=O)c1ccc(Cl)c(Cl)c1 (configuration not stated),-1.31% [at 42.5 µM] (inactive)
5,C[C@H](CCC(=O)NCC(=O)O)[C@H]1CC[C@H]2[C@@H]3[C@H](O)C[C@@H]4C[C@H](O)CC[C@]4(C)[C@H]3C[C@H](O)[C@]12C,0.605% (inactive)
6,NS(=O)(=O)c1ccc(Cl)c(S(N)(=O)=O)c1,12.3% [at 42.5 µM] (inactive)
7,COC(=O)CCC(=O)O,13% (inactive)
8,CC(C)COC(=O)COc1ccc(Cl)cc1Cl,12.1% (inactive)
9,C=CCOC(=O)c1ccc(C(=O)OCC=C)c(C(=O)OCC=C)c1,-6.5% (inactive)
10,O=S(=O)(O)c1cc(O)ccc1O,13% (inactive)
11,CCCCC(C)C(=O)O (configuration not stated),-1.53% (inactive)
12,NS(=O)(=O)c1cc2c(cc1Cl)NC(CC1CCCC1)NS2(=O)=O (configuration not stated),0.118% [at 42.5 µM] (inactive)
13,C=CCOCC(O)CCl (configuration not stated),5.25% (inactive)
14,Nc1cc(C(=O)O)ccc1Cl,1.92% (inactive)
15,COc1cc([N+](=O)[O-])ccc1N,-11% (inactive)
16,C[C@@H]1C[C@H]2[C@@H]3C[C@H](F)C4=CC(=O)C=C[C@]4(C)[C@@]3(F)[C@@H](O)C[C@]2(C)[C@@]1(O)C(=O)CO,-17% [at 42.5 µM] (inactive)
17,O=S1(=O)CCCC1,11.3% (inactive)
